Data: PMC5540273 (PLoS ONE, 2017)

Tests used:
Conditions in all cases: concentration: 1 μM,replicates: in singlicate; n = 1
RIOK1 = tested on: RIOK1
RIOK2 = tested on: RIOK2
RIOK3 = tested on: RIOK3
RIPK1 = tested on: RIPK1
RIPK2 = tested on: RIPK2
RIPK4 = tested on: RIPK4
RIPK5 = tested on: RIPK5
ROCK1 = tested on: ROCK1
ROCK2 = tested on: ROCK2
ROS1 = tested on: ROS1
[1] = tested on: RPS6KA4(Kin.Dom.1-N-terminal)
[2] = tested on: RPS6KA4(Kin.Dom.2-C-terminal)
[3] = tested on: RPS6KA5(Kin.Dom.1-N-terminal)
[4] = tested on: RPS6KA5(Kin.Dom.2-C-terminal)
[5] = tested on: T1, RSK1(Kin.Dom.1-N-terminal)
T1 construct: gene RPS6KA1

[6] = tested on: T2, RSK1(Kin.Dom.2-C-terminal)
T2 construct: gene RPS6KA1

[7] = tested on: T3, RSK2(Kin.Dom.1-N-terminal)
T3 construct: gene RPS6KA3

[8] = tested on: T4, RSK2(Kin.Dom.2-C-terminal)
T4 construct: gene RPS6KA3

[9] = tested on: T5, RSK3(Kin.Dom.1-N-terminal)
T5 construct: gene RPS6KA2

[10] = tested on: T6, RSK3(Kin.Dom.2-C-terminal)
T6 construct: gene RPS6KA2
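Further: KINOMEscan kinase panel screen.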

Row | Compound | %Inh (RIOK1) | %Inh (RIOK2) | %Inh (RIOK3) | %Inh (RIPK1) | %Inh (RIPK2) | %Inh (RIPK4) | %Inh (RIPK5) | %Inh (ROCK1) | %Inh (ROCK2) | %Inh (ROS1) | %Inh [1] | %Inh [2] | %Inh [3] | %Inh [4] | %Inh [5] | %Inh [6] | %Inh [7] | %Inh [8] | %Inh [9] | %Inh [10]
1 | C[C@@H]1CNc2c(sc3ccc4nc(-c5ccc(O)cc5)ccc4c23)C(=O)N1 | 0% | 18% | 3% | 0% | 27% | 3% | 27% | 65% | 51% | 0% | 6% | 98.8% | 2% | 17% | 6% | 12% | 58% | 70% | 12% | 47%
2 | CC(C)S(=O)(=O)N1CCN(Cc2ccc3c(c2)nc(NC(=O)c2ccsc2)n3C[C@H](O)c2ccccc2)CC1 [GW635815] | 36% | 33% | 25% | 20% | 4% | 7% | 0% | 66% | 63% | 20% | 29% | 0% | 12% | 0% | 96.1% | 0% | 91.8% | 6% | 93.5% | 24%
3 | CS(=O)c1ccc(-c2coc3ccc(-c4n[nH]c(=O)o4)cc23)cc1 (centres unmarked) | 15% | 37% | 0% | 0% | 0% | 0% | 0% | 32% | 0% | 0% | 26% | 85% | 13% | 14% | 0% | 36% | 13% | 0% | 9% | 28%
4 | FC(F)(F)c1cc(Br)cc(Nc2nccc(-c3cnn4ncccc34)n2)c1 [GW810578] | 0% | 82% | 0% | 4% | 69% | 20% | 15% | 36% | 23% | 12% | 0% | 0% | 0% | 0% | 0% | 0% | 17% | 0% | 3% | 9%
5 | Cn1ccc2ncnc(Oc3ccc(NC(=O)Nc4cncc(C(F)(F)F)c4)c(Cl)c3)c21 | 0% | 29% | 19% | 0% | 9% | 0% | 0% | 0% | 0% | 0% | 0% | 0% | 83% | 6% | 0% | 0% | 0% | 0% | 9% | 0%
6 | COc1cc2nccc(Nc3ccc(Oc4ccccc4)cc3)c2cc1OC.Cl [GI261656] | 11% | 0% | 4% | 6% | 98.3% | 3% | 50% | 16% | 29% | 27% | 0% | 0% | 0% | 12% | 2% | 0% | 0% | 0% | 0% | 0%
7 | c1ccc(Oc2ccc(Nc3ccnc4ccc(-c5ccccn5)cc34)cc2)cc1 [GW407034] | 16% | 5% | 0% | 0% | 95.7% | 16% | 31% | 11% | 0% | 10% | 11% | 0% | 3% | 0% | 10% | 0% | 7% | 8% | 19% | 0%
8 | NC(=O)c1ccc(-c2cc3ncnc(SCC(=O)O)c3s2)cc1 | 0% | 0% | 19% | 0% | 18% | 3% | 0% | 0% | 0% | 0% | 0% | 24% | 7% | 0% | 0% | 0% | 1% | 0% | 2% | 7%
9 | COc1cc(Nc2nccc(N3CCC(NC(=O)c4cccc(C#N)c4)C3)n2)cc(OC)c1OC (centres unmarked) [GSK1379751] | 90.2% | 0% | 89% | 0% | 25% | 32% | 0% | 10% | 35% | 9% | 0% | 0% | 0% | 34% | 17% | 0% | 0% | 0% | 4% | 0%
10 | C[C@@H](Oc1cc(-n2cnc3ccc(-c4ccncc4)cc32)sc1C(N)=O)c1ccccc1Cl [GSK483724] | 93% | 70% | 73% | 40% | 26% | 0% | 3% | 23% | 19% | 42% | 20% | 0% | 25% | 5% | 40% | 0% | 34% | 0% | 39% | 0%
11 | CC(=O)c1c(-c2ccncc2)[nH]c(-c2ccncc2)c1C [GW493036] | 17% | 14% | 0% | 0% | 14% | 0% | 0% | 46% | 27% | 0% | 34% | 0% | 0% | 61% | 26% | 0% | 0% | 0% | 0% | 7%
12 | COc1cc2ncn(-c3cc(OCC4CCCCC4)c(C(N)=O)s3)c2cc1OC [GSK204559] | 90% | 5% | 67% | 2% | 0% | 0% | 0% | 0% | 0% | 9% | 7% | 0% | 28% | 0% | 8% | 0% | 7% | 30% | 22% | 8%
13 | CS(=O)(=O)Nc1ccc(-c2ccnc3[nH]ccc23)cc1 [GSK993273] | 98.6% | 67% | 93.9% | 0% | 18% | 30% | 0% | 98.5% | 98.4% | 9% | 0% | 94.1% | 0% | 86% | 17% | 55% | 35% | 29% | 19% | 54%
14 | CN(c1cccc(CNc2nc(Nc3ccc4c(c3)CC(=O)N4)ncc2C(F)(F)F)c1)S(C)(=O)=O | 78% | 19% | 70% | 3% | 0% | 0% | 16% | 0% | 17% | 89% | 48% | 3% | 12% | 20% | 67% | 13% | 87% | 23% | 78% | 27%
15 | Cn1ccc2ncnc(Oc3ccc(NC(=O)Nc4cccc(C(F)(F)F)c4)c(Cl)c3)c21 | 6% | 2% | 41% | 6% | 43% | 0% | 11% | 0% | 26% | 12% | 2% | 0% | 0% | 2% | 0% | 86% | 13% | 16% | 0% | 27%
16 | Cc1ccc(CC(=O)N2CCc3cc(-c4cn(C)c5ncnc(N)c45)ccc32)cc1 [GSK2634758] | 25% | 0% | 0% | 100% | 76% | 0% | 62% | 0% | 21% | 9% | 16% | 0% | 3% | 0% | 9% | 4% | 0% | 4% | 7% | 0%
17 | O=C(Nc1cccc(C(F)(F)F)c1)c1cccc(Oc2ccc3nccn3n2)c1 | 0% | 0% | 15% | 1% | 0% | 17% | 7% | 33% | 22% | 6% | 9% | 0% | 8% | 0% | 25% | 0% | 10% | 48% | 23% | 68%
18 | CS(=O)(=O)c1cccc(CNc2nc(Nc3ccc4c(c3)[C@@H]3C[C@@H]4CNC3=O)ncc2C(F)(F)F)c1 | 76% | 0% | 67% | 0% | 0% | 77% | 75% | 0% | 0% | 86% | 33% | 0% | 0% | 46% | 66% | 7% | 84% | 0% | 85% | 13%
19 | C[C@@H]1CNc2c(sc3ccc4nc(-c5ccncc5)ccc4c23)C(=O)N1 | 0% | 0% | 5% | 0% | 0% | 0% | 0% | 14% | 1% | 14% | 33% | 98.7% | 0% | 0% | 0% | 0% | 4% | 0% | 10% | 33%
